Assay outcomes: PubChem BioAssay, National Center for Advancing Translational Sciences (NCATS)
Vaccinia Venus = qHTS for Stage-Specific Inhibitors of Vaccinia Orthopoxvirus: Venus Reporter Primary qHTS; Vaccinia virus Venus reporter expression, fluorescence; Potency, µM (titrated, usually from 36.5 µM), most hits filed as inhibitors; 330,000 tested, 0.46% active; AID 720580, 2013; calls by dose curve; tested in A549 cells; further: nearly all actives have a fitted effect of over 30% in size
HCV inh = qHTS Assay for Inhibitors of Hepatitis C Virus (HCV). Huh7.5.1 HCVcc-Cre infection, luciferase reporter, 44 h. 340,000 tested, 3.4% active. Potency, µM (series often up to 41.8 µM), actives largely listed as inhibitors; active means well fitted inhibition curve with a large enough effect; inconclusive means small, poorly fitted or top-dose-only effect, or another doubt; inactive means no such curve, though single readings can be large or run the other way
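Infectious HCV cell culture screen: compound-treated cells (1,000/well, pre-plated 4 h) are infected with HCVcc-Cre at roughly 0.5 moi and grown 44 h. Infection is quantified by luciferase signal after 15 min substrate incubation at room temperature.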
HCMV antiviral = qHTS Assay for inhibitors of the human cytomegalovirus (HCMV). HFF cells, HCMV-luciferase reporter, 72 h; hits give low values. activity change, negative = inhibition, % at 57.5 µM. 410,000 tested, 4.5% active; in the data active means activity change below about -60%; inconclusive means no clear call, values can overlap the other calls; inactive means above about -39%
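Screen run at 2 compound doses on HFFs infected with reporter HCMV, MOI 1 PFU/cell. Luciferase activity from cell lysates at 72 h post infection gave inhibition relative to buffer-only and Salinomycin wells.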
VACV mCherry inh = qHTS for Stage-Specific Inhibitors of Vaccinia Orthopoxvirus: mCherry Reporter Primary qHTS; 310,000 tested, 0.63% active; Vaccinia virus mCherry reporter infection, fluorescence; Potency, µM (highest dose often 36.5 µM), most hits filed as inhibitors; AID 720579, 2013; calls by dose curve; tested in A549 cells; further: nearly all actives have a fitted effect of over 35% in size
FMDV antiviral = High Throughput Screening for Foot and Mouth Disease Virus Antivirals; 410,000 tested, 1.2% active; Potency, µM (top dose mostly 57.9 µM), hits mostly inhibitors; FMDV antiviral cell-based qHTS; calls by dose curve; tested in HEK293T cells; further: read-out not given here; nearly all actives have a fitted effect of over 45% in size
A number is an active result; ! = a repeat was not active; [ ] = remark or other dose. Sampled rows, rich in hits. Any-hit rate of the full collection: about 7.3%.

What do the screens show for `COc1cc(C2c3cc4c(cc3CC3COC(=O)C32)OCO4)cc(OC)c1O` (configuration not stated)?
Vaccinia Venus: inconclusive; HCV inh: inconclusive; HCMV antiviral: -90; VACV mCherry inh: inactive; FMDV antiviral: inactive

Results for O=S(=O)(c1ccc(SCCOc2cccc(Br)c2)nc1)N1CCCC1 ?
Vaccinia Venus: inactive; HCV inh: 10µM; HCMV antiviral: inactive; VACV mCherry inh: inactive; FMDV antiviral: inactive

Results for COc1ccccc1NC(=S)N(CCN1CCOCC1)Cc1ccccc1F ?
Vaccinia Venus: inactive; HCV inh: inactive; HCMV antiviral: -60.7; VACV mCherry inh: inactive; FMDV antiviral: inactive

How did COc1cc(Cl)ccc1NC(=S)N(CCCN1CCOCC1)Cc1cn(C)c2ccccc12 do in these assays?
Vaccinia Venus: inactive; HCV inh: inconclusive; HCMV antiviral: -91.9; VACV mCherry inh: inconclusive; FMDV antiviral: inactive

How did Cc1ccc(C(=O)Nc2cccc(-c3nc(CNC(=O)c4ccc(F)cc4Cl)c(C)o3)c2)s1 do in these assays?
Vaccinia Venus: inconclusive; VACV mCherry inh: inconclusive; FMDV antiviral: inactive

Results for CC(C)(C)c1ccc(NC(=O)c2cc(C3CCCN(S(=O)(=O)c4cccc5cccnc45)C3)on2)cc1 (configuration not stated) ?
Vaccinia Venus: inactive; HCMV antiviral: -86; VACV mCherry inh: inactive; FMDV antiviral: inconclusive

How did CCCn1c(=O)c2sccc2n2c(CCCC(=O)Nc3ccc(Oc4ccc(Cl)cc4)cc3)nnc12 do in these assays?
Vaccinia Venus: inactive[7.34 µM]; HCMV antiviral: inconclusive; VACV mCherry inh: inactive[7.34 µM]; FMDV antiviral: inconclusive

Results for Cc1cc(C)c(C#N)c(SCc2cn3c(C)cccc3n2)n1 ?
Vaccinia Venus: inactive; HCV inh: inconclusive; HCMV antiviral: -63; VACV mCherry inh: inactive; FMDV antiviral: inactive

How did Cc1cc(C)c(C#N)c(SCc2nnc(-c3ccccc3)o2)n1 do in these assays?
Vaccinia Venus: inactive; HCV inh: inconclusive; HCMV antiviral: -93; VACV mCherry inh: inactive; FMDV antiviral: inconclusive

What do the screens show for `O=C(CCCn1c(=O)[nH]c2ccccc2c1=O)NCCSCc1ccccc1`?
Vaccinia Venus: inactive; HCV inh: inactive; HCMV antiviral: inactive; VACV mCherry inh: inactive; FMDV antiviral: inactive

What do the screens show for `COc1cccc(-c2cnc3c(NC(C)=O)cc(-c4cccc(C(=O)NCCN(C)C)c4)cn23)c1`?
Vaccinia Venus: inactive; HCMV antiviral: inactive; VACV mCherry inh: inactive; FMDV antiviral: inactive

What do the screens show for `COc1ccccc1-c1nc2c(c(SCC(=O)Nc3ccccc3F)n1)Cc1c(CO)cnc(C)c1O2`?
Vaccinia Venus: inactive; HCMV antiviral: inactive; VACV mCherry inh: inactive; FMDV antiviral: inactive

How did COC(=O)C1=C(c2ccc(OC(F)(F)F)cc2)C[C@@H]2CC[C@H]1N2C(=O)N1CCCC1 do in these assays?
Vaccinia Venus: inconclusive; HCV inh: 13µM; HCMV antiviral: inconclusive; VACV mCherry inh: inactive; FMDV antiviral: inconclusive

What do the screens show for `COc1ccc(NC(=O)c2cc(-c3ccncc3)nc3ccccc23)c(OC)c1`?
Vaccinia Venus: inactive; HCV inh: inconclusive; HCMV antiviral: inactive; VACV mCherry inh: inactive; FMDV antiviral: inactive

Results for Cc1cc(C)cc(N=Cc2ccc([N+](=O)[O-])s2)c1 ?
Vaccinia Venus: inactive; HCV inh: inconclusive; HCMV antiviral: inactive; VACV mCherry inh: inactive; FMDV antiviral: inactive

What do the screens show for `CC(C)c1ccc(NC2CCCN(C(=O)CN3CCCCC3=O)C2)cc1` (configuration not stated)?
Vaccinia Venus: inactive; HCMV antiviral: inactive; VACV mCherry inh: inactive; FMDV antiviral: inactive

Results for CCN(CC)S(=O)(=O)c1ccc2c(c1)N(CC(=O)N1CCN(c3cccc(OC)c3)CC1)C(=O)CO2 ?
Vaccinia Venus: inactive; HCMV antiviral: inactive; VACV mCherry inh: inactive; FMDV antiviral: inactive

How did O=C(CSc1nc2ccc(Cl)cc2[nH]1)NC1CCCc2ccccc21 (configuration not stated) do in these assays?
Vaccinia Venus: inactive; HCV inh: inconclusive; HCMV antiviral: -74; VACV mCherry inh: inactive; FMDV antiviral: 28µM

How did O=C1c2c(-c3ccc(Br)cc3)noc2CCN1Cc1cn(Cc2cccnc2)nn1 do in these assays?
Vaccinia Venus: inactive; HCMV antiviral: inactive; VACV mCherry inh: inconclusive; FMDV antiviral: inconclusive

Results for COc1ccc(C2/C(=C(/O)c3ccccc3)C(=O)C(=O)N2CCO)cc1 (configuration not stated) ?
Vaccinia Venus: inactive; HCV inh: inactive; HCMV antiviral: inactive; VACV mCherry inh: inactive; FMDV antiviral: inactive

How did C=CCNC(=S)N/N=C/c1ccc(C)cc1C do in these assays?
Vaccinia Venus: inactive; HCV inh: inactive; HCMV antiviral: -62.1; VACV mCherry inh: inactive; FMDV antiviral: inactive

How did CCCn1c(CC)nc([N+](=O)[O-])c1Sc1ccc(F)cc1 do in these assays?
HCV inh: inactive; HCMV antiviral: inactive; FMDV antiviral: 17.8µM

Results for CN1CCN(C2Cc3ccccc3Sc3cc(C(F)(F)F)ccc32)CC1 (configuration not stated) ?
Vaccinia Venus: inactive; HCV inh: 11µM; HCMV antiviral: -109; VACV mCherry inh: inconclusive; FMDV antiviral: inactive

Results for NC(=S)N=Nc1c(O)n(CCCl)c2ccccc12 ?
Vaccinia Venus: 1µM; HCV inh: inconclusive; HCMV antiviral: inactive; VACV mCherry inh: inconclusive; FMDV antiviral: inactive

Results for O=C(c1cc(COc2c(F)cccc2F)on1)N(Cc1ccccc1)CC1CC1 ?
Vaccinia Venus: inactive; HCV inh: inconclusive; HCMV antiviral: inactive; VACV mCherry inh: inactive; FMDV antiviral: inactive

How did C#CCOCCOCCOCCNc1nc(N2CCN(C(=O)CCCCCCCCCCNC(=O)Cn3cc(C[C@@H](C)O)nn3)CC2)nc(N2CCN(C(=O)CCCCCCCCCCNC(=O)[C@H](CO)n3cc(CCCSC)nn3)CC2)n1 do in these assays?
Vaccinia Venus: inconclusive; HCV inh: inactive; HCMV antiviral: -85; VACV mCherry inh: inactive; FMDV antiviral: inactive

What do the screens show for `Cn1c(C(C)(O)C(O)c2ccccc2)nc2ccccc21` (configuration not stated)?
HCV inh: inactive

Results for CC(=O)Nc1ccc(Oc2cc(NC(C)=O)cc([N+](=O)[O-])c2)cc1 ?
Vaccinia Venus: inactive; HCV inh: inconclusive; HCMV antiviral: inactive; VACV mCherry inh: inactive; FMDV antiviral: inactive

Results for Cn1cnc([N+](=O)[O-])c1Sc1nnc(-c2ccccc2)c(-c2ccccc2)n1 ?
HCMV antiviral: inactive

What do the screens show for `Clc1ccc(-c2csc(N/N=C/c3cccnc3)n2)c(Cl)c1`?
Vaccinia Venus: inactive; HCV inh: inconclusive; HCMV antiviral: -63; VACV mCherry inh: inactive; FMDV antiviral: inactive

What do the screens show for `CC(NC(=O)c1cccc(Br)c1)c1ccccc1` (configuration not stated)?
Vaccinia Venus: inactive; HCV inh: inactive; HCMV antiviral: -69.9; VACV mCherry inh: inactive; FMDV antiviral: inactive

How did Cc1ccccc1Nc1c(-c2cccnc2)nc2cccc(C)n12 do in these assays?
Vaccinia Venus: inactive; HCV inh: inconclusive; HCMV antiviral: -61.6!; VACV mCherry inh: inactive; FMDV antiviral: inconclusive

How did O=C(Nc1ccccc1N1CCN(C(=O)c2ccc(Cl)cc2)CC1)c1cccc([N+](=O)[O-])c1 do in these assays?
Vaccinia Venus: inactive; HCV inh: inconclusive; HCMV antiviral: -88; VACV mCherry inh: inactive; FMDV antiviral: inactive
